Screening data as filed in PubChem BioAssay.
HTT-AS act: activates huntingtin-antisense promoter activity; HEK293 HTT-AS promoter firefly luciferase reporter, 24 h; response scale: percent change from vehicle, -100% = no light; Potency, µM (top dose mostly 57.5 µM), actives largely listed as activators; 48,000 tested, 0.24% active; AID 1508624; further: nearly all actives have a fitted effect of over 55% in size
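HEK293 Fluc reporter, 2,500 cells/well, 24 h pre-culture; cpds up to 57.5 uM final, 24 h 37 degrees C; Dual-Glo, 10 min RT; normalized vehicle = 0%, zero RLU = -100%.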
HTT promoter inh: inhibits huntingtin promoter activity | HEK293 HTT promoter firefly luciferase reporter, 24 h | Potency, µM (doses to about 57.5 µM), most hits filed as inhibitors | 48,000 tested, 0.93% active | AID 1508623; further: nearly all actives have a fitted effect of over 50% in size
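Firefly luciferase signal from promoter-reporter HEK293 cells was scaled between vehicle (0%) and zero RLU (-100%). Compounds were tested at final concentrations of up to 57.5 uM over 24 h at 37 degrees C. PTC124 at 50 uM final served as control inhibitor.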
NTMT1 inhibitor: NTMT1 methyltransferase inhibition; NTMT1 MTase-Glo SAH luminescence, purified enzyme; Potency, µM (top dose mostly 114 µM), actives largely listed as inhibitors; 59,000 tested, 2.5% active; AID 1645870; further: nearly all actives have a fitted effect of over 65% in size
FH mod: Identification of activators of human fumarate hydratase by quantitative high-throughput screening; Fumarate hydratase, mitochondrial (Homo sapiens), P07954; FH coupled MDH/diaphorase resazurin fluorescence, 15 min; Potency, µM (highest dose often 79.9 µM), actives largely listed as inhibitors; 54,000 tested, 0.22% active; further: the screen sought activators but most active calls are inhibition curves; nearly all actives have a fitted effect of over 45% in size
Target sequence (P07954 whole entry, looked up): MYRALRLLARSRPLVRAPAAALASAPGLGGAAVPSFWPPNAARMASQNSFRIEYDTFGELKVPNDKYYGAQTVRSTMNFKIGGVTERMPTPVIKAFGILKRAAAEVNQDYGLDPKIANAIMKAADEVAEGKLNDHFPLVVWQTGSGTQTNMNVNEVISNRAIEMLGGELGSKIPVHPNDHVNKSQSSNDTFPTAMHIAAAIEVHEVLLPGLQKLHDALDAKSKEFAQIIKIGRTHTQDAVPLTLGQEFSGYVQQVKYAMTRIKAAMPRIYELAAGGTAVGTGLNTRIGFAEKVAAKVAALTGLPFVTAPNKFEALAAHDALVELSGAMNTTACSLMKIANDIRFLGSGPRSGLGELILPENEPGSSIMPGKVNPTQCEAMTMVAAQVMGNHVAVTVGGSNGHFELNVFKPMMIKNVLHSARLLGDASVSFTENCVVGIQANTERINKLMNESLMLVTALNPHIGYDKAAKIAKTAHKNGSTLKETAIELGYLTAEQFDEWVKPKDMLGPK
GPR32 ag: activates human resolvin D1 receptor GPR32; O75388; CHO-K1 GPR32 beta-arrestin PathHunter luminescence, 90 min; zero percent set by DMSO-only wells; activation, % at 76.9 µM; 48,000 tested, 2.5% active;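 active means activation of at least 60% and not above a set upper limit, about 1 call in 100 departs from these limits; inconclusive means activation of 40% to 60%, or above that upper limit; inactive means activation under 40%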
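Beta-arrestin recruitment read-out: luminescence from complemented beta-Gal in CHO-K1 GPR32 PathHunter cells, measured 1 h after detection reagent at ambient temperature following 90 min compound exposure at 37 °C; DMSO served as basal (EC0) control.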
Numbers stand for hits; - = inactive; ? = inconclusive; . = not tested or not shown; ! = repeats disagree; [ ] = dose if it differs, or a comment. Only some compounds are listed: those with a hit (about 4.7% of all), similar ones and a draw of the others. Unless noted, the call rests on the fitted dose curve; in most records, active means well fitted curve in the direction sought with a large enough effect; inconclusive means small, poorly fitted or top-dose-only effect, or another doubt; inactive means no such curve, though single readings can be large; an effect the other way counts as inactive or inconclusive.

SMILES	HTT-AS act	HTT promoter inh	NTMT1 inhibitor	FH mod	GPR32 ag
CN1C/C=C/CCOc2cccc(c2)-c2ccnc(n2)Nc2cccc(c2)C1	.	.	40µM	-	.
CSc1cccc(N2C(=O)N(CC(=O)NCc3ccccc3Cl)c3ccccc3S2(=O)=O)c1	-	-	-	-	67.1
Cc1oc(-c2ccccc2F)nc1CSCC(=O)N1CCN(c2ccccc2)CC1	-	22.4µM	-	-	-
CC(C)(C)OC(=O)N1CCc2nc(N3CCN(c4ncccn4)CC3)ncc2C1	-	-	-	-	62.3
Cc1cc(C)c(NC(=O)Nc2ccc3snnc3c2)c(C)c1	-	?	-	-	62.8
Cc1cccc(Cn2nnc(C(=O)Nc3cc(C)ccc3C)c2N)c1	-	?	-	?	-
NC(=O)C1CCN(c2nc(-c3ccc(-c4ccccc4)cc3)cs2)CC1	.	.	-	.	.
COc1ccc(C2C=C(c3ccccc3)Nc3nc(NC(=O)/C=C/c4ccc(F)cc4)nn32)cc1 (centres undefined)	-	-	-	-	-
O=C(COc1cccc2c(=O)[nH]ccc12)c1ccccc1	.	.	-	-	.
N#CC1=C2SCN(C3CCCCC3)CN2C(=O)CC1c1ccc(Cl)cc1 (centres undefined)	-	-	25.1µM	-	-
CCOc1ccc(-c2nnc(SCC(=O)Oc3ccccc3)o2)cc1	-	2.8µM	-	-	-
CCOC(=O)N1CCC(NC(=O)c2cnn(-c3cccc(Cl)c3C)c2C2CCN(C(=O)OC(C)(C)C)CC2)CC1	-	-	-	-	-
Cc1nc(NC(=O)N2CCCC2C(N)=O)sc1-c1ccnc(C(C)(C)C(F)(F)F)c1 (centres undefined)	.	.	44.7µM	-	.
CCCCN(CC)C(=O)C1CCCN(c2ncnc3onc(C)c23)C1 (centres undefined)	-	?	-	-	-
O=C(O)c1ccc(S(=O)(=O)N[C@H](Cc2ccc([N+](=O)[O-])cc2)C(=O)O)cc1	.	.	-	.	.
CO[C@@]1(NC(=O)C(C(=O)O)c2ccc(O)cc2)C(=O)N2C(C(=O)O)=C(CSc3nnnn3C)CO[C@@H]21 (some centres undefined)	-	-	?	-	63.0
CCOc1ccc(NC(=O)Nc2ccc3snnc3c2)cc1	-	-	-	-	86.9
N#Cc1cnc2c(Cl)cc(NCc3cn(CCN4CCCCCC4)nn3)cc2c1Nc1ccc(F)c(Cl)c1	.	.	10µM	-	.
C[C@]12CC[C@@H]3c4ccc(O[C@@H]5O[C@H](C(=O)O)[C@@H](O)[C@H](O)[C@H]5O)cc4CC[C@H]3[C@@H]1CCC2=O	.	.	-	-	.
CCc1cccc(NC(=O)c2nnn(Cc3ccc(SC)cc3)c2N)c1	-	-	-	-	61.7
CCOC(=O)N1CCc2c(sc(NCc3sccc3C)c2C(=O)Nc2ccc(OC)cc2OC)C1	-	?	-	-	117.1
C[n+]1ccc(-c2c3nc(c(-c4cc[n+](C)cc4)c4ccc([nH]4)c(-c4cc[n+](C)cc4)c4nc(c(-c5cc[n+](C)cc5)c5ccc2[nH]5)C=C4)C=C3)cc1	.	.	14.1µM	-	.
COc1ccc(-c2nc3scc(CCNC(=O)c4cccc(Br)c4)n3n2)cc1	-	-[11.5 µM]	-	-	71.2
Cc1ccc(-n2ncc3c(N4CCN(c5ccccc5)CC4)ncnc32)cc1C	-	-	-	-	-
COc1cccc(NC(=O)Cn2c(=O)n(CC(=O)NCCc3ccccc3)c(=O)c3sccc32)c1	-	-	-	-	-
SMILES	HTT-AS act	HTT promoter inh	NTMT1 inhibitor	FH mod	GPR32 ag
CC(C)=C1CC2[C@](C)(CC[C@@H](OC(=O)C3(C)OC3C)[C@@]2(C)O)CC1=O (some centres undefined)	.	.	-	-	.
O=C(COc1ccccc1Cl)Nc1nc2c(s1)CCCC2	-	-	-	-	-
COc1cc(O)c2c(=O)c(O)c(-c3ccc(O)c(O)c3)oc2c1	.	.	25µM	-	.
CN1C[C@H]2c3ccccc3Oc3ccc(Cl)cc3[C@@H]2C1	-	-	-	-	92
Cc1ccc(NC(=O)Nc2cn(C)c(=O)c3ccccc23)c(Cl)c1	-	?	-	28.2µM[activator]	-
CC(=O)c1cccc(NC(=O)c2nc3ccccc3n(C)c2=O)c1	?	-	25.1µM	-	62.1
Cc1cc(Nc2cccc(Cl)c2)nc2ccc(NC(=O)COc3ccc(Cl)cc3)cc12	-	-	-	-	-
CC(=O)c1c(C)[nH]c(C(=O)Nc2ccc(OCCCN(C)C)c(S(=O)(=O)Nc3ccc(Br)cc3)c2)c1C	.	.	-	.	.
CCOC(=O)c1cnc2ccc(-c3cncc(NS(=O)(=O)c4ccccc4)c3)cn12	.	.	28.2µM	-	.
CC(C)c1c(C(=O)Nc2ccccc2)c(-c2ccccc2)c(-c2ccc(F)cc2)n1CC[C@@H](O)C[C@@H](O)CC(=O)O	-	-	35.5µM!	-	-
COC(=O)C(C)Sc1ncnc2c1c(-c1ccccc1)cn2-c1ccc(F)cc1 (centres undefined)	-	?	-	-	-
